From PubChem BioAssay (NCI)
Compounds without any hit were thinned out: in the full panel of roughly 83,000, 20% have a hit.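 Cells were grown in 96-well plates and exposed to the test compound at a single concentration for 48 hours; results are reported as percent growth, with values below 10 considered active.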 Unmarked numbers belong to inactive results. The source made the active and inactive calls.

Columns and labels:
Assay in all cases: NCI-60 one-dose screen, 48 h (100 = growth as untreated, 0 = no growth, -100 = all killed)
DU-145 prostate = conditions: 10 µM unless noted
K-562 leukemia = conditions: 10 µM unless noted
MALME-3M melanoma = conditions: 10 µM unless noted
RXF 393 renal = conditions: 10 µM unless noted
SF-268 CNS = conditions: 10 µM unless noted
SF-295 CNS = conditions: 10 µM unless noted
SF-539 CNS = conditions: 10 µM unless noted
UACC-257 melanoma = conditions: 10 µM unless noted
M14 melanoma = conditions: 10 µM unless noted
HCT-15 colon = conditions: 10 µM unless noted
HT29 colon = conditions: 10 µM unless noted
SNB-19 CNS = conditions: 10 µM unless noted
U251 CNS = conditions: 10 µM unless noted
PC-3 prostate = conditions: 10 µM unless noted
SK-MEL-5 melanoma = conditions: 10 µM unless noted
UACC-62 melanoma = conditions: 10 µM unless noted
SK-MEL-28 melanoma = conditions: 10 µM unless noted
MDA-MB-231 breast = conditions: 10 µM unless noted
SNB-75 CNS = conditions: 10 µM unless noted
LOX IMVI melanoma = conditions: 10 µM

SMILES | growth (DU-145 prostate) | growth (K-562 leukemia) | growth (MALME-3M melanoma) | growth (RXF 393 renal) | growth (SF-268 CNS) | growth (SF-295 CNS) | growth (SF-539 CNS) | growth (UACC-257 melanoma) | growth (M14 melanoma) | growth (HCT-15 colon) | growth (HT29 colon) | growth (SNB-19 CNS) | growth (U251 CNS) | growth (PC-3 prostate) | growth (SK-MEL-5 melanoma) | growth (UACC-62 melanoma) | growth (SK-MEL-28 melanoma) | growth (MDA-MB-231 breast) | growth (SNB-75 CNS) | growth (LOX IMVI melanoma)
CC1=C(C(=O)OCc2ccccc2)C(c2c(O)cc(O)cc2O)n2c(nc3ccccc32)N1 (stereo not drawn) | 82.3% | 17.4% | 52.7% | 25.5% | 52.7% | 25.4% | 16.8% | 47.9% | 41.7% | 39% | 38.7% | 59.7% | 42.7% | 49.2% | 53% | 14.7% | 60.2% | – | – | –
N#Cc1c(-c2ccccc2Cl)cc(-c2ccc3ccccc3c2)[nH]c1=O | 49% | 62% | 12.9% | -6.69% (active) | 22.5% | 1.62% (active) | 16.5% | 70.3% | 25.1% | 63.2% | 108% | 17% | -2.47% (active) | 60.6% | 79.4% | 52.7% | 67.9% | – | – | –
CCN1CCN(Cc2ccc(C(=O)Nc3cccc(C#Cc4cccc5[nH]nc(N)c45)c3)cc2C(F)(F)F)CC1 | -41.8% (active) | – | -76.2% (active) | -87.6% (active) | -61.6% (active) | -87.1% (active) | -97.4% (active) | -89.3% (active) | -95.2% (active) | -87.6% (active) | -10.5% (active) | -88.7% (active) | -94.6% (active) | -14% (active) | – | -74.7% (active) | -95% (active) | -90.8% (active) | -62% (active) | -92.6% (active)
COc1ccc(-c2cc(C(=O)NCc3ccccc3)nn2-c2ccc(S(C)(=O)=O)cc2)cc1OC | 105% | 105% | 108% | 110% | 97.3% | 98.1% | 95.2% | 105% | 111% | 108% | 102% | 95.2% | 99.2% | 110% | 97.1% | – | 134% | – | 62.5% | –
COc1cc(-c2ccc(/C=N/NC(=O)c3[nH]c4ccc(Br)cc4c3-c3ccccc3)s2)cc(OC)c1OC | 86.4% | 89.6% | 86.7% | 82.4% | 67.8% | 49.6% | 6.55% (active) | 100% | 82.5% | 66% | 93.6% | 63.9% | 63.4% | 76.5% | 89.8% | – | 84.1% | – | 66.4% | –
O=C(N/N=C/c1ccc(-c2ccc(O)cc2)o1)c1[nH]c2ccc(Br)cc2c1-c1ccccc1 | 0.567% (active) | 1.64% (active) | -26.8% (active) | -10% (active) | 12.7% | -68.7% (active) | -59.2% (active) | 27.4% | 18.1% | 2.62% (active) | -34.8% (active) | 10.3% | -29.2% (active) | -6.14% (active) | -82.9% (active) | -14.9% (active) | -27% (active) | – | – | –
O=C(N/N=C/c1ccc(-c2ccc(O)cc2)s1)c1[nH]c2ccc(Br)cc2c1-c1ccccc1 | 30.1% | 2.31% (active) | -2.08% (active) | -29.5% (active) | 28.9% | 0.137% (active) | -57.2% (active) | 53.9% | 9.8% (active) | 6.81% (active) | -71.4% (active) | – | 25.7% | 7.47% (active) | 5.31% (active) | -13.1% (active) | 1.23% (active) | – | -12.7% (active) | –
CC1=C(C(=O)c2ccccc2)C(c2cccc3ccccc23)n2c(nc3ccccc32)N1 (stereo not drawn) | 67.3% | 39.3% | 57.4% | 76.4% | 60.1% | 76.9% | 1.2% (active) | 84% | 73.5% | 70.3% | 50.5% | 66.1% | 17% | 53.2% | 62.1% | – | 84.1% | – | 60.3% | –
CN1CCN(Cc2ccc(C(=O)Nc3cccc(C#Cc4cccc5[nH]nc(N)c45)c3)cc2C(F)(F)F)CC1 | -68% (active) | – | -82.6% (active) | -93.6% (active) | -59% (active) | -93.4% (active) | -97.5% (active) | -94.7% (active) | -95.6% (active) | -93.9% (active) | -50.3% (active) | -89.7% (active) | -79.2% (active) | -22.9% (active) | – | -88% (active) | -97.4% (active) | -90.8% (active) | -82.5% (active) | -92% (active)
O=C(NNc1nc2cc(F)ccc2n2c(CN3CC4CNCC4C3)ccc12)c1ccncn1 (stereo not drawn) | 42.1% | – | 22.5% | 64.1% | 28.3% | 2.58% (active) | -10.3% (active) | 12.1% | -15.6% (active) | 28.9% | 31.7% | 22.2% | 9.87% (active) | 32.6% | – | -13.4% (active) | 23.2% | 27.5% | 49% | 6.59% (active)
